# CYP2C9 inh: blockers of cytochrome P450 2C9 activity – biochemical, luminescence, ADME assay, primary screen; P11712; inhibition, % at 5 µM; CYP2C9 Supersomes, luciferin-H conversion; AID 777, 2007; 96,000 tested, 20% active;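 active = blocking of liver enzyme CYP2C9 beyond about 50% at 5 µM, limit read from the data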
# CYP2C19 inhib: blockers of cytochrome P450 2C19 activity – biochemical, luminescence, ADME assay, primary screen. P33261. CYP2C19 Supersomes, luciferin-H EGE luminescence, 30 min. inhibition, % at 5 µM. 96,000 tested, 21% active. AID 778, 2007;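 active = CYP2C19 inhibition above a set limit at 5 µM in the primary screen, cut at about 50% in these data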;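 also: plate controls were negative control wells for no effect and 2.5 mM tranylcypromine positive control for full effect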
# Target sequence (P33261 whole entry, looked up): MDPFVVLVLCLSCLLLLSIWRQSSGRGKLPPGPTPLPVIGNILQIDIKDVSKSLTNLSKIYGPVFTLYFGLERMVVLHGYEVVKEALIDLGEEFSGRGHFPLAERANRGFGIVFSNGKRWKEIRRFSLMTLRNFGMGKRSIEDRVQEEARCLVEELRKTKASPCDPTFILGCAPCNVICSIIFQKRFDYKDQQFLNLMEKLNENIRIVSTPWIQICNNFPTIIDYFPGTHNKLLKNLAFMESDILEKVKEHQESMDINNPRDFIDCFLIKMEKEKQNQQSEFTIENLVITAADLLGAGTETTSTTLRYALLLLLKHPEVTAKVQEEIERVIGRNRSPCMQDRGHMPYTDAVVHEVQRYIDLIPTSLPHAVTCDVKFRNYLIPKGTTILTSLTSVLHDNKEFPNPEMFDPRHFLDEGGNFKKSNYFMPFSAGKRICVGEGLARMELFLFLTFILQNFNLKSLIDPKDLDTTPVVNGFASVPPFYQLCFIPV
# CYP2C9 act: human CYP2C9 activators, primary screen, biochemical, luminescence. recombinant CYP2C9, luciferin-H conversion; stronger effect = higher value; factor 1 = untreated enzyme, 0 = blocked. activation factor at 5 µM. 96,000 tested, 1.4% active. AID 1024, 2008;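 active = activation factor of 2 or more for CYP2C9 at a 5 µM dose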;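 also: 0 = sulfaphenazole-blocked wells and 1 = vehicle-only wells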
# MRP1 act: H69AR viability gain despite doxorubicin, primary screen, MRP-1 activator project, H69AR cells, CellTiter-Glo | viability rescue | viability increase, % at 10 µM | 140,000 tested, 0.61% active | AID 799, 2007;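 active = viability gain under doxorubicin at or above a set limit, the compound median plus 3 SD, cut at about 4.7% in these data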;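 also: MRP-1 overexpressing cells given doxorubicin 25 µM after compound pretreatment; 18-22 h compound pretreatment then 72 h with doxorubicin before readout; 0% = doxorubicin-only wells and 100% = vehicle-treated cells without doxorubicin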
# MRP resist rev: reversal of MRP1-mediated doxorubicin resistance, primary screen, H69AR cells, doxorubicin co-treatment. H69AR cells + 2 uM doxorubicin, CellTiter-Glo, 72 h. differential viability (reversal), % at 10 µM. 85,000 tested, 0.04% active. AID 602, 2007;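 active = viability drop by adding the cancer drug above about 55%, with treated viability meeting a 40% cutoff, limit read from the data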;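 also: viability without doxorubicin minus viability with 2 µM doxorubicin for each compound; larger differential means the compound sensitizes cells more to doxorubicin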
# CYP2C19 act: human CYP2C19 activators, primary screen, biochemical, luminescence; activation factor at 5 µM; recombinant CYP2C19, luciferin-H EGE luminescence; stronger effect = higher value; 0 = fully inhibited enzyme, 1 = untreated enzyme; 96,000 tested, under 10 active; AID 1025, 2008;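 active = activation factor of at least 2 at 5 µM in the primary screen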;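 also: 0 = wells with 2.5 mM tranylcypromine and 1 = vehicle-only wells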
# * hit, by the source's call; x = no result shown. Compounds with a hit are over-represented: about 21% of the library has one in this group of screens.
SMILES,CYP2C9 inh,CYP2C19 inhib,CYP2C9 act,MRP1 act,MRP resist rev,CYP2C19 act
Cc1cc(C)n(CC(=O)N/N=C/c2cccc([N+](=O)[O-])c2)n1,x,x,x,-1,x,x
Cc1ccc(S(=O)(=O)N2CCC(C(=O)OCc3ccc([N+](=O)[O-])cc3)CC2)cc1,x,x,x,-2,x,x
CCOc1ccc2[nH]c(=O)c(CN(Cc3nnnn3Cc3ccco3)C3CCCCC3)cc2c1,25,70*,0.8,-5,-12,0.3
CCC(C)(C)C(=O)Nc1ncc(S(=O)(=O)c2ccc([N+](=O)[O-])cc2)s1,26,27,0.7,-5,-14,0.7
CCOC(=O)Cn1nnnc1CN(Cc1ccc(OC)cc1)Cc1cc2cc(C)ccc2[nH]c1=O,x,x,x,-4,-5,x
O=S(=O)(c1cccs1)N1CCN(C/C=C/c2ccccc2)CC1,74*,86*,0.3,-2,-28,0.1
COc1ccc(S(=O)(=O)c2ccc(OC)c(OC)c2)cc1OC,-63,79*,1.6,0,2,0.2
Cc1cc2oc(=O)cc(CN3CCCCC3C)c2c(C)c1Cl (centres undefined),11,56*,0.9,1,3,0.4
C/C(=N\NC(=O)COc1ccc(C#N)cc1)c1ccccc1OC(F)F,x,x,x,-2,x,x
CCOC(=O)C1CCN(S(=O)(=O)c2ccc(C)cc2)CC1,27,81*,0.7,-3,-4,0.2
CC(=NCCN1CCN(C(=S)Nc2ccccc2)CC1)C1=C(O)CC(C)(C)CC1=O,14,40,0.9,-3,x,0.6
COC(=O)c1ccccc1S(=O)(=O)N(Cc1ccco1)Cc1cc2cc(OC)ccc2[nH]c1=O,45,68*,0.5,-5,0,0.3
CCCCNC(=O)c1onc(CSc2ccccc2F)c1C(=O)O,57*,0,0.4,-1,x,1
CCOC(=O)N1CCN(C(=O)Nc2ccc(Cl)cc2)CC1,-9,16,1.1,-1,18,0.8
CCN1C(=O)CC(N2CCN(CC(=O)NC(C)C)CC2)C1=O (centres undefined),9,-8,0.9,-2,-3,1.1
CSc1nc2ncc3c(n2n1)CC1c2ccccc2CCN1C3=O (centres undefined),55*,72*,0.5,0,x,0.3
CCN(CC)S(=O)(=O)c1ccc(-n2cnnn2)c(C)c1,4,36,1,-1,4,0.6
Cc1nc(SCC(=O)Nc2c(C)n(C)n(-c3ccccc3)c2=O)nc(C)c1C,6,11,0.9,-1,-11,0.9
O=C(CN1C(=O)c2ccccc2C1=O)NCCc1c[nH]c2ccccc12,x,x,x,-1,x,x
CCN(C(=S)NC(=O)CCc1ccccc1)c1ccccc1,x,x,x,-1,x,x
CCCN=C1N/C(=C\c2ccco2)C(=O)N1c1ccccc1,22,12,0.8,-1,x,0.9
Cc1ccc(-c2nn(-c3cc(Cl)ccc3[N+](=O)[O-])c(=O)c3ccccc23)cc1C,33,24,0.7,-2,x,0.8
C=CCn1c(SCC(=O)OC)nc2sc3c(c2c1=O)CCN(C)C3,23,60*,0.8,-1,8,0.4
COc1ccc(-c2c(C#N)c(SCc3c(C)noc3C)nc3c2C(=O)CC(C)(C)C3)cc1,43,5,0.6,-1,x,1
COc1cc(-c2nnc(-c3ccc(S(=O)(=O)c4ccccc4)cc3)o2)cc(OC)c1OC,61*,61*,0.4,-1,3,0.4
SMILES,CYP2C9 inh,CYP2C19 inhib,CYP2C9 act,MRP1 act,MRP resist rev,CYP2C19 act
COc1ccc(Br)cc1C(=O)Nc1cccc(NC(=O)c2ccco2)c1,13,88*,0.9,-3,-7,0.1
Cc1occc1C(=O)Nc1cccc2ccccc12,x,x,x,0,-3,x
CCOc1cc(-c2c(C)c(C)nc(N)c2C#N)ccc1O,x,x,x,-3,-11,x
NC(=O)c1cccc2c1C(=O)N(C1CCCCC1)C2,0,-5,1,0,10,1
O=C(O)C1CCCN(S(=O)(=O)c2cccs2)C1 (centres undefined),x,x,x,-1,9,x
CCCCC1CC(CSc2ncn[nH]2)OC1=O (centres undefined),22,80*,0.8,1,3,0.2
O=C(c1ccc(Cl)c(S(=O)(=O)Nc2ccccc2C(=O)N2CCc3ccccc3C2)c1)N1CCc2ccccc2C1,x,x,x,-2,x,x
COc1ccc2[nH]c(=O)c(CN(CCO)S(=O)(=O)c3ccc4c(c3)OCCO4)cc2c1,48,75*,0.5,-4,-14,0.2
CCN(C(=O)c1cc(Cl)ccc1OC)C1CCCCC1,96*,95*,0,-1,10,0.1
O=C(Nc1nnc(Cc2ccccc2)s1)c1cccs1,16,3,0.8,-1,-14,1
O=C(CSc1nnc(COc2cccc3cccnc23)o1)c1ccc(F)cc1,-31,24,1.3,-1,5,0.8
CCn1c(CNC(=O)c2ccco2)nnc1SCC(=O)Nc1ccc(Br)cc1F,x,x,x,1,3,x
CCCCNC(=S)NNC(=O)c1csc2ccccc12,-71,62*,1.7,1,x,0.4
CN(C)c1nc(N2CCN(c3ccccc3)CC2)c(C#N)c(=O)o1,-94,97*,1.9,1,x,0
O=C(c1cccc(F)c1)N1CCN(c2ccc([N+](=O)[O-])c(N3CCOCC3)c2)CC1,x,x,x,-1,x,x
COc1ccc(N2CCN(CCNC(=O)CCNS(=O)(=O)c3cccs3)CC2)cc1,-9,-14,1.1,0,11,1.1
COc1ccc(-c2c(C)nn3c(N4CCN(Cc5ccccc5)CC4)cc(C)nc23)cc1OC,85*,68*,0.2,-2,10,0.3
O=C(CSc1nc2cccnc2n1Cc1ccccc1)NC1CCCCC1,x,x,x,-1,-2,x
CCCCNC(=O)Cn1c2c(c(-c3ccccc3Cl)cc1=O)CCC2,78*,61*,0.2,-1,0,0.4
Cc1ccccc1S(=O)(=O)Cc1ccc(C(=O)N2CCN(c3ncccn3)CC2)o1,84*,92*,0.2,-1,-1,0.1
CCN1C(=O)N(CC)C2C1N(C(C)=O)C(=O)N2C(C)=O (centres undefined),x,x,x,-1,-15,x
